# From PubChem BioAssay AID434970 (Sanford-Burnham Center for Chemical Genomics, 2010)
# The campaign covered roughly 11,000 compounds. About 310 (2.8%) were called active. No stated cut-off is given here; in the data, active means activity change below about -85%; inactive means the rest. The full list was thinned out, with actives kept by preference.
# System: intestinal alkaline phosphatase [Mus musculus]
# Assay: activators of mouse IAP, confirmation, biochemical, luminescence, single concentration (AID 434970)
# Conditions: purified mouse IAP, CDP-Star luminescence, 30 min, at 10 µM; activation factor: measured here: IAP activation factor, stronger effect = higher value; activity change, negative = activation: stronger effect = lower value
SMILES,activation factor,"activity change, negative = activation"
CCc1ccc(NC(=S)NC2CC3CCCC(C2)N3Cc2cccs2)cc1 (stereo not given),1.88,-87.8% (inactive)
O=C(O)CC(c1cccc(Cl)c1)n1cccc1 (stereo not given),0.964,3.65% (inactive)
O=C(NCC1CCN(Cc2cccc(Cl)c2)CC1)Nc1ccc(Cl)cc1,1.9,-89.5% (inactive)
Cn1c(-c2ccc(F)cc2)cnc1NCc1cccc(F)c1,0.905,9.55% (inactive)
O=C(CCCOc1ccccc1)Nc1nnc(C2CCCO2)s1 (stereo not given),1.01,-1.15% (inactive)
CCSc1sccc1C1C(C#N)=C(N)N(c2cccnc2)C2=C1C(=O)CCC2 (stereo not given),0.703,29.8% (inactive)
C=C(C)c1cccc(C(C)(C)NC(=O)NC(c2ccccc2)c2ccc(OC)cc2)c1 (stereo not given),4.59,-359% (active)
NS(=O)(=O)c1cc(C(=O)NC2CCSc3ccccc32)ccc1Cl (stereo not given),0.16,84% (inactive)
CCc1ccc(NC(=O)NCC2CCN(Cc3cccc(Cl)c3)CC2)cc1,2.2,-120% (active)
COc1cccc(CNC(=O)c2ccc(NC(=O)C3CCCO3)cc2)c1 (stereo not given),0.932,6.8% (inactive)
Cn1nnnc1SCC(=O)Nc1ccc(Oc2ccccc2)cc1,0.952,4.85% (inactive)
Fc1ccc(CNc2nc(-c3ccco3)cc(C(F)(F)F)n2)cc1,0.991,0.9% (inactive)
COC(=O)CC1C(=O)NCCN1C(=O)Nc1ccccc1 (stereo not given),0.938,6.25% (inactive)
O=C(COc1ccccc1Cl)OCC(=O)N1CCN(S(=O)(=O)c2ccccc2)CC1,0.883,11.7% (inactive)
C#CCOCCOCCOCCNc1nc(N2CCN(C(=O)CCCCCCCCCCNC(=O)[C@H](CCCN=C(N)N)n3cc(C[C@@H](C)CC)nn3)CC2)nc(N2CCN(C(=O)CCCCCCCCCCNC(=O)[C@@H]([C@H](C)CC)n3cc(CCCCCN)nn3)CC2)n1,6.19,-519% (active)
COc1cccc(NC(=O)CN(c2cccc(C(F)(F)F)c2)S(C)(=O)=O)c1,1.12,-12.2% (inactive)
CC1CCCN(C(C(=O)Nc2ccc(C(C)C)cc2)c2ccc3c(c2)OCO3)C1 (stereo not given),1.73,-73.3% (inactive)
CC(C)c1ccc(NC(=O)C(c2ccccc2)N2CC(=O)Nc3ccccc32)cc1 (stereo not given),1.24,-23.8% (inactive)
CC(C)[C@@H](CO)N(C)S(=O)(=O)c1ccccc1Br,1.01,-0.85% (inactive)
CC(C)N(C(=O)[C@H]1C[C@H](CC(=O)NCCCn2ccnc2)C(=O)N2CCc3c([nH]c4cc(CCC(=O)N(C)C)ccc34)[C@]12C)C(C)C,0.995,0.5% (inactive)
Cc1ccc(C(=O)NC(C)c2nc3ccccc3n2CC(=O)Nc2c(C)cc(C)cc2C)cc1 (stereo not given),1.1,-10.2% (inactive)
CCN([C@H](CO)CC(C)C)S(=O)(=O)c1ccccc1,1.09,-8.75% (inactive)
O=C(Nc1cccc(F)c1)NC1CCCCCCC1,2.42,-142% (active)
O=C(NCc1ccccc1)c1cc2nc(C3CC3)cc(C(F)(F)F)n2n1,0.96,4% (inactive)
Cc1cc(-c2csc(NC(=O)c3ccc(=O)[nH]c3)n2)c(C)n1Cc1ccco1,0.347,65.4% (inactive)
CC(C)(C)c1ccc(OCc2nc(-c3ccccn3)no2)c(Br)c1,0.924,7.55% (inactive)
COC(=O)c1c(NC(=O)c2ccccc2)sc(Cc2ccccc2)c1C,1,-0.05% (inactive)

SMILES,activation factor,"activity change, negative = activation"
COc1cccc(C(=O)NC2CC3CCCC(C2)N3CC(=O)Nc2ccc(N(C)C)cc2)c1 (stereo not given),0.99,1% (inactive)
CCCCc1ccc(CC(=O)O)cc1,0.907,9.3% (inactive)
COC(=O)c1ccc(CC(=O)c2c(C)cc(O)cc2O)o1,0.877,12.3% (inactive)
S=C(NCCCc1ccccc1)Nc1ccccc1Cl,1.26,-26.2% (inactive)
O=C(NCC1CCN(c2ccc(S(=O)(=O)N3CCOCC3)cc2)CC1)Nc1ccccc1,1.77,-77.3% (inactive)
Cc1ccc2[nH]c3c(N4CCN(Cc5ccccc5)CC4)ncnc3c2c1,1.25,-24.6% (inactive)
Cc1cccc(NC(=O)NC(C)CCc2ccccc2)c1 (stereo not given),2.83,-183% (active)
COc1ccc(C(c2nnnn2CS(=O)(=O)c2ccc(C)cc2)N2CCN(c3ncccn3)CC2)cc1 (stereo not given),0.922,7.75% (inactive)
O=C(Nc1ccc2ccccc2c1)c1cn(-c2ccccc2)nc1-c1cccs1,1.61,-60.9% (inactive)
S=C(NCc1ccccc1)Nc1ccc(Oc2ccccc2)cc1,1.49,-49% (inactive)
CC(C)CC(=O)NC(NC(=S)Nc1sc2c(c1C#N)CCCC2)C(Cl)(Cl)Cl (stereo not given),0.587,41.3% (inactive)
CNC[C@@H]1Oc2ccc(NC(=O)Nc3cccc4ccccc34)cc2C(=O)N([C@@H](C)CO)C[C@@H]1C,2.43,-143% (active)
COc1ccc(Cc2nc3ccc(C(=O)NCc4ncc(C)[nH]4)cc3o2)cc1OC,0.927,7.3% (inactive)
CCOc1ccc(CCNC(=O)c2cc(-c3ccccc3)c(N3CCOCC3)s2)cc1,2.1,-110% (active)
COCCn1c(Sc2ccccc2)nc2c1c(=O)[nH]c(=O)n2C,1.07,-6.95% (inactive)
Cc1ccc(-c2nnn(CC(=O)N3CCCc4ccccc43)n2)cc1,1.06,-6.35% (inactive)
COc1cccc(N=c2oc3ccc(OC)cc3cc2-c2nc3ccccc3[nH]2)c1,1.03,-2.7% (inactive)
Cc1cc(C(=O)CSc2nnc(-c3cccc(F)c3)n2N)c(C)n1Cc1ccc2c(c1)OCO2,0.849,15.2% (inactive)
Cc1ccc(NC(=S)NCc2ccccc2)cc1S(=O)(=O)N1CCCCC1,2.87,-187% (active)
COc1ccc(C2(CNC(=O)Cc3ccc(OC)c(OC)c3)CCOCC2)cc1,0.999,0.05% (inactive)
CC(C)N(C(=O)[C@H]1C[C@H](CC(=O)NC(C)(C)C)C(=O)N2CCc3c([nH]c4cc(-c5ccco5)ccc34)[C@]12C)C(C)C,1.09,-9% (inactive)
CN1CCN(NC(=O)Nc2cc(Cl)cc(Cl)c2)CC1,2.2,-120% (active)
Cc1n[nH]c(C)c1S(=O)(=O)N1CCCC(C(=O)N2CCc3ccccc32)C1 (stereo not given),0.946,5.45% (inactive)
C=CCC1[C@H](C)[C@H]2[C@@H]3CC[C@@H](C3)[C@H]2CN1S(=O)(=O)c1ccc(C)cc1 (stereo not given in full),1.12,-11.8% (inactive)
COc1ccc(C2/C=C\CN(S(=O)(=O)c3ccc(C)cc3)CC(=O)N2Cc2cccc(F)c2)cc1 (stereo not given),1.08,-8% (inactive)
COc1cc(NC(=O)c2ccc(F)cc2)c(OC)cc1Cl,0.929,7.05% (inactive)
Cc1ccccc1N(CC(=O)N1CCN(c2ccccc2)CC1)S(C)(=O)=O,0.932,6.8% (inactive)

SMILES,activation factor,"activity change, negative = activation"
Cc1ccc(NC(=O)CCn2nc(C)cc2C)cc1,1.12,-11.6% (inactive)
COc1ccc(C(CCN2CCOCC2)c2c(OC)cc(OC)c3c(-c4ccccc4)cc(=O)oc23)cc1 (stereo not given),1.07,-7.05% (inactive)
O=C(C[C@H]1C[C@H](C(=O)N2CCOCC2)[C@@]2(CCC3CCCC3)c3[nH]c4cc(-c5ccco5)ccc4c3CCN2C1=O)NCCc1ccccn1,1.17,-17.2% (inactive)
CN1CC2([N+](=O)[O-])CC=C(Oc3ccccc3)C([N+](=O)[O-])(C1)C2 (stereo not given),0.919,8.05% (inactive)
C#CCOCCOCCOCCNc1nc(N2CCOCC2)nc(N2CCN(C(=O)CCCCCCCCCCNC(=O)[C@H]([C@@H](C)CC)n3cc(CCCCN=C(N)N)nn3)CC2)n1,2.37,-137% (active)
CCn1c(=O)c(C(=O)NCCN2CCCCC2)c(O)c2ccccc21,0.851,14.8% (inactive)
CCCC1C2C(=O)N(c3ccccc3OCC)C(=O)C2ON1c1ccccc1 (stereo not given),1.1,-9.6% (inactive)
Cc1cccc(NC(=S)NCCN(C2CCCCC2)C2CCCC2)c1,1.23,-23.1% (inactive)
CCOc1ccc(NC(=O)Nc2cc(OCC(F)(F)F)cc(OCC(F)(F)F)c2)cc1,2.08,-108% (active)
O=C(NC1CCCCCCC1)c1cnccn1,0.972,2.85% (inactive)
Cc1cc(C)cc(NC(=S)NCCN(C2CCCCC2)C2CCCC2)c1,1.28,-28.3% (inactive)
COc1ccc(N=NC2=C(O)CC(C)(C)CC2=O)c(OC)c1,0.743,25.7% (inactive)
O=C(NCCCCc1ccccc1)NC[C@@H]1CC[C@@H](Cc2ccc(-c3ccccc3)cc2)O1,4.44,-344% (active)
C#CCOCCOCCOCCNc1nc(N2CCN(C(=O)CCCCCCCCCCNC(=O)[C@H]([C@@H](C)CC)n3cc(CCCCCN)nn3)CC2)nc(N2CCN(C(=O)CCCCCCCCCCNC(=O)[C@H](CCCCN)n3cc(CCCC(=O)O)nn3)CC2)n1,3.22,-222% (active)
Cc1ccc(NC(=S)NC(NC(=O)c2ccccc2C)C(Cl)(Cl)Cl)c(C)c1 (stereo not given),3.11,-211% (active)
Cc1csc(NC(=O)Nc2cccc(Cl)c2)n1,1.11,-11.1% (inactive)
Cc1cccc(CN2CCC(CNC(=O)Nc3ccc(F)c(Cl)c3)CC2)c1,2.15,-115% (active)
S=C(NCCC(c1ccccc1)c1ccccc1)Nc1cccc(Cl)c1,3.74,-274% (active)
CC(=O)c1cccc(NC(=O)NC(C)C2CCCO2)c1 (stereo not given),1.12,-12.2% (inactive)
O=C(O)CCSc1nc(C(F)(F)F)cc(=O)n1-c1ccccc1,1.01,-1% (inactive)
OC[C@@H]1[C@@H](c2ccc(Cl)cc2)C(c2cccc(Cl)c2)=NN1c1ccccc1,2.2,-120% (active)
COc1cc(CN(C2CC2)S(=O)(=O)c2ccccc2Br)cc(OC)c1,1.07,-7.4% (inactive)
O=C(COC(=O)c1cccnc1SCC(=O)NCc1ccccc1)NCc1ccccc1,0.985,1.5% (inactive)
Cc1ccc(NC(=O)N/C=C/c2ccccc2)cc1,1.56,-55.5% (inactive)
COc1ccc(Cl)cc1NC(=O)CCc1ccccc1,0.97,3% (inactive)
FC(F)(F)c1cccc(NC(=S)NCc2ccc(Cl)cc2)c1,1.18,-18.2% (inactive)
